Most compounds without a hit are left out; they make up all but 3% or so of the library.
BCR signal inh: chronic active BCR signaling inhibition; ABC-DLBCL IkBa-CBG/CBR reporter, luminescence ratio, 4 h; Potency, µM (highest dose often 46.1 µM), for the others: top-dose activity change, negative = inhibition, actives largely listed as inhibitors; actives 0.05% (n = 340,000); AID 493014; active = well fitted inhibition curve with a large enough effect in the signal ratio, with a control signal flat, not every such curve was filed as active; inconclusive = small, poorly fitted or top-dose-only effect, or effect the other way, or a change in a side signal; the % refers to the signal ratio;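 note: potency is the fitted concentration of half-maximal effect; plate controls were basal doxycycline-induced cells for no effect and cells given 10 µM MG132 for full effect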
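TMD8 ABC-DLBCL cells carrying doxycycline-inducible green luciferase fused to IkappaBalpha plus unfused red luciferase were exposed to compounds (up to 46 uM) for 4 hrs at 37C. Activity came from the overlap-corrected green/red luminescence ratio.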
LDHA block: inhibitors of human lactate dehydrogenase A. P00338. purified LDHA, NADH/diaphorase-resazurin fluorescence; stronger effect = lower value. activity change, % (values are at about 110 or 230 µM). actives 0.15% (n = 480,000). AID 1347041; in the data active = activity change below about -30%; inconclusive = mostly about -25% to -30%;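 note: plate controls were DMSO wells for no effect and wells without enzyme for full effect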
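Resorufin fluorescence (ex540/em590), read at 0 and 20 min after diaphorase/resazurin addition, reports the NADH left after a 5 min room-temperature reaction of 2 nM human LDH5 with 0.06 mM NADH and 0.2 mM pyruvate.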
ALOX12 inh: ALOX12 (human) lipoxygenase inhibition. Potency, µM (titrated, usually from 108 µM), without a hit: at the top dose activity change, negative = inhibition, actives largely listed as inhibitors. purified 12hLO, xylenol orange hydroperoxide absorbance. actives 1.1% (n = 580,000); active = well fitted inhibition curve with a large enough effect; inconclusive = small, poorly fitted or top-dose-only effect, or another doubt; inactive = no such curve, though single readings can be large or run the other way; note: potency is the fitted concentration of half-maximal effect; % is set by controls: 0 for no effect and ±100 for the full control effect
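Purified human 12hLO (150 nM final) in 25 mM Hepes, 0.01% Triton X-100, pH 7.0 was preincubated 15 min at room temperature with compound. Then 40 uM arachidonic acid was added, 30 min. Hydroperoxide was read by Fe-XO absorbance ratio 573/405 nm.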
hERG WT inh: KCNH2 (human, wildtype) channel inhibition; actives 0.37% (n = 340,000); U2OS, BacMam KCNH2, thallium flux FluxOr; stronger effect = lower value; activity change, % at 1.84 µM; Q12809;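 active = maximum activity change below -70%; inconclusive = maximum activity change between -70% and -50%; inactive = maximum activity change above -50%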; note: % is set by controls: 0 for no effect and ±100 for the full control effect
Target sequence (Q12809 whole entry, looked up): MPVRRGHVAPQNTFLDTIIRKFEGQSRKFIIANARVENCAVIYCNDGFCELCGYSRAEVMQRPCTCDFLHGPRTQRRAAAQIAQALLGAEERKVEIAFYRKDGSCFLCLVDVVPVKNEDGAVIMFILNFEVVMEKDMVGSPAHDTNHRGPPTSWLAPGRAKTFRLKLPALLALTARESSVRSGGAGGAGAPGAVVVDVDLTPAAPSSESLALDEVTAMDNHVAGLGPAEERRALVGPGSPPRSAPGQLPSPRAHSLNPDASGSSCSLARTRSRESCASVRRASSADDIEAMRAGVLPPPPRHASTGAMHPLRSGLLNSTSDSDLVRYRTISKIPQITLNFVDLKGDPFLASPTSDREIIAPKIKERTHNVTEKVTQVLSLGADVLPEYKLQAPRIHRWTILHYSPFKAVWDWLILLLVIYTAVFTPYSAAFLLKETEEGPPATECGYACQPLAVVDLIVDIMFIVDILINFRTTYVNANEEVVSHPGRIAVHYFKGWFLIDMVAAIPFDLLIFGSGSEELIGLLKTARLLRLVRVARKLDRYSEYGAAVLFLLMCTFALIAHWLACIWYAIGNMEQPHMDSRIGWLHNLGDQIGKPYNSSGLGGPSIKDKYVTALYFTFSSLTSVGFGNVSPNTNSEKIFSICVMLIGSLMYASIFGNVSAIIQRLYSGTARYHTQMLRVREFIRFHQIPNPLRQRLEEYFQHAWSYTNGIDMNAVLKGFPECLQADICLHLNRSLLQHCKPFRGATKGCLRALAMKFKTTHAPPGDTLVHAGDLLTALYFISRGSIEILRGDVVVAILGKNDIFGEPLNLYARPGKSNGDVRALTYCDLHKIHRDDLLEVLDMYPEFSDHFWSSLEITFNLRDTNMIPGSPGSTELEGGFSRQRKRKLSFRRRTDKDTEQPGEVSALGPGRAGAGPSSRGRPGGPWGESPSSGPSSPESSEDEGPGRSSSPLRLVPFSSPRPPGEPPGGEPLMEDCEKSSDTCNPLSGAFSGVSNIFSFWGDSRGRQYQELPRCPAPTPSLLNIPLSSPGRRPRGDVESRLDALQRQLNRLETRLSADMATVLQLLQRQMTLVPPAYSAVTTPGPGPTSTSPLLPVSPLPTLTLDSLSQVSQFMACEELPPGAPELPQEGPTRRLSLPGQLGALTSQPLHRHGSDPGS
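U2OS cells transduced with wild-type KCNH2 virus are loaded with FluxOr dye for 45 min, and thallium flux is measured in kinetic reads before and after stimulation buffer. Rate constants are normalized to DMSO controls.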
KCNH2 3.1 inh: blocks the human KCNH2 3.1 channel isoform | U2OS KCNH2 3.1, thallium flux FluxOr; stronger effect = lower value | activity change, % (tested at about 1.8 µM) | actives 0.95% (n = 340,000) | AID 720553;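 active = maximum activity change below -70%; inconclusive = maximum activity change from -70% to -50%; inactive = maximum activity change above -50%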;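 note: thallium influx rate constant from kinetic fluorescence after stimulation buffer; % is set by controls: 0 for no effect and ±100 for the full control effect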
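Measured as rate of thallium-driven FluxOr signal in transduced U2OS cells carrying the 3.1 channel, read kinetically for 2 min upon stimulation; values are rate constants scaled to DMSO control wells.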
ClpP mod: qHTS Assay for Activators of ClpP | ATP-dependent Clp protease proteolytic subunit (Bacillus subtilis (strain 168)), P80244 | purified B. subtilis ClpP, FRET peptide cleavage, 20 min | Potency, µM (highest dose often 57.5 µM), for inactives: top-dose activity change, negative = active | actives 1.9% (n = 340,000) | AID 651965, 2013; active = well fitted falling curve with a large enough effect; inconclusive = small, poorly fitted or top-dose-only effect; inactive = no such curve, though single readings can be large or run the other way; note: potency is the fitted concentration of half-maximal effect; the source files actives as falling curves though it sought activators and does not explain the sign; nearly all actives have a fitted effect of over 65% in size
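ClpP 10 microg/mL final, pH 8 Tris/KCl buffer with BSA, glycerol, Tween-20; compound pinned in; FRET-FV substrate; RT 20 min; Ex320/Em430; ΔFRET vs ADEP 5.8 microM, DMSO, no enzyme.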
An asterisk follows results filed as active; ? = inconclusive; . = no result shown.

SMILES | BCR signal inh | LDHA block | ALOX12 inh | hERG WT inh | KCNH2 3.1 inh | ClpP mod
O=C(/C=C1\C(=O)Nc2ccccc21)/C=C1\C(=O)Nc2ccccc21 | ? | 4 | 8.9µM* | 4 | -4 | -6%
CCc1ccc(OCC(O)Cn2cnc3cc(Cl)ccc3c2=O)cc1 (stereo not given) | . | -4 | -5% | . | . | .
CC[C@]12CCCN3CCc4c(n(c5ccccc45)[C@@](O)(C(=O)OC)C1)[C@@H]32 | 3% | -3 | 16% | -15 | -103* | 0%
O=C(O)c1cccc(NS(=O)(=O)c2ccc(Oc3ccc(S(=O)(=O)Nc4cccc(C(=O)O)c4)cc3)cc2)c1 | . | -6 | 166% | -144* | 1 | .
COc1cc(CNc2ccc3[nH]c(=O)[nH]c3c2)cc(Br)c1OCC(=O)NC(C)(C)C | -26% | 9 | -6% | -17 | -3 | 82%
Cc1ccc(-c2nc(Cn3cccc(C(F)(F)F)c3=O)co2)cc1 | . | 2 | 8% | . | . | .
COc1ccc(S(=O)(=O)N(C)CC(=O)N2CCOCC2)cc1C | . | -10 | -9% | . | . | .
FC(F)(F)c1cccc(Nc2nc(CN3CCOCC3)nc3sc4c(c23)CCCC4)c1 | . | 7 | 36% | . | . | .
NC(=O)c1c(NC(=S)Nc2ccc(F)cc2)sc2c1CCCC2 | ? | 0 | ? | 4 | 8 | .
Cc1ccc(S(=O)(=O)c2c(N)n(Cc3ccco3)c3nc4ccccc4nc23)cc1C | ? | -5 | -4% | 1 | -9 | 11µM*
C=CCOc1ccccc1CN1CCC(CO)(CCOc2ccccc2)CC1 | 1% | -1 | 5% | ? | -80* | .
Cc1ccc(-c2nc3cc(NC(=O)C(C)C)ccc3o2)cc1C | 0% | -7 | -7% | 2 | -6 | 28µM*
CCc1ccc2[nH]c(=O)c(CN(CCN(CC)CC)C(=O)Nc3ccccc3OC)cc2c1 | 13% | -6 | 0% | 12 | -48 | -10%
O=C1NC[C@H](Cc2ccccc2)N(CC2CCN(CCCC3CCCC3)CC2)C1=O | . | 1 | -30% | -130* | -80* | -3%
FC(F)(F)c1ccnc(Oc2ccc(-c3nc4ccccc4s3)cc2)n1 | . | -5 | ? | . | . | .
COC(=O)C1=C(C)N(Cc2ccccc2)C(=NCc2cc(OC)c(OC)c(OC)c2)N[C@H]1c1ccc(Br)cc1 | ? | -1 | . | -14 | -86* | 0%
CCCCN(C)CCCNC(=O)C1CCC(CNS(=O)(=O)c2c(C)cc(C)cc2C)CC1 (stereo not given) | ? | 0 | -17% | -26 | -77* | 1%
CCn1c(=N)c(C(=O)OC)cc2c(=O)n3ccccc3nc21 | 1% | . | . | . | . | .
CCC1(CC)NC(=S)NC1=S | . | -1 | 0% | 24 | 2 | 28µM*
CCC(=O)N1c2ccc(S(=O)(=O)N3CCN(c4ccc([N+](=O)[O-])cc4)CC3)cc2CC1C (stereo not given) | ? | -19 | 0% | -12 | -99* | -3%
CN(C)/C=C/C(=O)c1ccc(Br)s1 | 3% | -2 | 40µM* | -2 | ? | -2%
C/C(=N\NC(=O)c1ccccc1C)c1ccc(C)cc1 | . | -8 | 10% | . | . | .
Cc1cccc(NC(=S)NCCc2c[nH]c3ccccc23)c1 | 3% | -2 | 40µM* | 5 | -48 | 1%
Cc1ccc(C)c(-c2cc(C(=O)O)c3cc(C)cc(C)c3n2)c1 | . | 2 | -58% | . | . | .
COc1ccc(C(=O)N2CCC3(CC2)NC(=O)N(c2ccc(F)cc2)N3)cc1F | . | . | 2µM* | . | . | .
COC(=O)c1ccccc1NC(=O)C1CC=CCC1C(=O)O (stereo not given) | ? | 3 | ? | -2 | -15 | 22µM*
CCc1nc2c(c(=O)[nH]1)C(CC)(CC)Cc1ccccc1-2 | 1% | -3 | 0% | -7 | 39 | -2%
CCc1ccc(C(NC(=O)C2CC2)c2cccc(F)c2)cc1 (stereo not given) | . | 0 | ? | . | . | .
O=C(/C=C/c1ccccc1)N1CCN(C(=O)c2ccco2)CC1 | -7% | -9 | -18% | 1 | -96* | -3%
NS(=O)(=O)c1ccc(NC(=S)Nc2ccc(S(=O)(=O)Nc3nccs3)cc2)cc1 | . | -4 | -24% | . | . | -1%

Compound activity from PubChem.
